Assay results published in PubChem BioAssay (NCI).
The panel holds about 83,000 compounds, 20% with a hit somewhere; the sample as a whole holds those more often.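 Cell lines were cultured in 96-well plates, exposed to a single compound concentration, and assessed for percent growth 48 hours later.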 Activity calls are given as the source filed them. The calls were made as follows: active = growth percent below 10; inactive = the rest.

Legend:
Experiment in all cases: NCI-60 one-dose screen, 48 h (100 = growth as untreated, 0 = no growth, -100 = all killed)
Conditions in all cases: 10 µM unless noted
SR leukemia = test system: SR leukemia
RPMI-8226 leukemia = test system: RPMI-8226 leukemia
OVCAR-8 ovarian = test system: OVCAR-8 ovarian
OVCAR-5 ovarian = test system: OVCAR-5 ovarian
OVCAR-4 ovarian = test system: OVCAR-4 ovarian
SK-OV-3 ovarian = test system: SK-OV-3 ovarian
IGROV1 ovarian = test system: IGROV1 ovarian
OVCAR-3 ovarian = test system: OVCAR-3 ovarian
NCI/ADR-RES ovarian = test system: NCI/ADR-RES ovarian
T-47D breast = test system: T-47D breast
BT-549 breast = test system: BT-549 breast
MDA-MB-435 melanoma = test system: MDA-MB-435 melanoma
SW-620 colon = test system: SW-620 colon
MCF7 breast = test system: MCF7 breast
HCT-116 colon = test system: HCT-116 colon
HCC-2998 colon = test system: HCC-2998 colon
KM12 colon = test system: KM12 colon

Measured: growth

COC(=O)CC(=O)C(=O)OC
inactive: SR leukemia 93.1% | RPMI-8226 leukemia 101% | OVCAR-8 ovarian 105% | OVCAR-5 ovarian 108% | OVCAR-4 ovarian 108% | SK-OV-3 ovarian 106% | IGROV1 ovarian 108% | OVCAR-3 ovarian 106% | NCI/ADR-RES ovarian 106% | T-47D breast 99.9% | BT-549 breast 101% | MDA-MB-435 melanoma 120% | SW-620 colon 104% | MCF7 breast 97.6% | HCT-116 colon 93.4% | HCC-2998 colon 104% | KM12 colon 106%

NC(CSC(c1ccccc1)(c1ccccc1)c1ccccc1)C(=O)NCC(=O)O (stereo unspecified)
active: MDA-MB-435 melanoma -5.86%
inactive: SR leukemia 34.1% | RPMI-8226 leukemia 49.3% | OVCAR-8 ovarian 70.7% | OVCAR-5 ovarian 94.7% | OVCAR-4 ovarian 100% | SK-OV-3 ovarian 35% | IGROV1 ovarian 72.6% | OVCAR-3 ovarian 98% | NCI/ADR-RES ovarian 108% | T-47D breast 96.1% | BT-549 breast 70.4% | SW-620 colon 41.6% | MCF7 breast 45% | HCT-116 colon 40.8% | HCC-2998 colon 28% | KM12 colon 77.5%

CC(=O)N(N=O)c1ccc([N+](=O)[O-])cc1Cl
inactive: SR leukemia 63.1% | RPMI-8226 leukemia 17.2% | OVCAR-8 ovarian 66.1% | OVCAR-5 ovarian 88.5% | OVCAR-4 ovarian 55.5% | SK-OV-3 ovarian 66.9% | IGROV1 ovarian 67.7% | OVCAR-3 ovarian 44.5% | NCI/ADR-RES ovarian 64.5% | T-47D breast 29.2% | BT-549 breast 71.7% | MDA-MB-435 melanoma 66.7% | SW-620 colon 71.6% | MCF7 breast 52.2% | HCT-116 colon 44.9% | HCC-2998 colon 76.6% | KM12 colon 69%

COc1cc(CNC(=O)CCCC/C=C/C(C)C)ccc1OCc1nnc(Nc2ccccc2F)o1
inactive: SR leukemia 67.3% | RPMI-8226 leukemia 64.9% | OVCAR-8 ovarian 45.2% | OVCAR-5 ovarian 77.7% | SK-OV-3 ovarian 48.6% | IGROV1 ovarian 58.4% | OVCAR-3 ovarian 68.3% | NCI/ADR-RES ovarian 43.3% | T-47D breast 65% | BT-549 breast 76.9% | MDA-MB-435 melanoma 100% | SW-620 colon 98.9% | MCF7 breast 66.9% | HCT-116 colon 53.5% | HCC-2998 colon 90.8% | KM12 colon 78.8%
active: OVCAR-4 ovarian 0.691%

O=C(/C=C\c1ccc(NCc2ccc(C(=O)O)cc2)cc1)CCl
inactive: RPMI-8226 leukemia 60.4% | OVCAR-8 ovarian 66.9% | OVCAR-5 ovarian 114% | OVCAR-4 ovarian 90.6% | SK-OV-3 ovarian 106% | IGROV1 ovarian 90.4% | OVCAR-3 ovarian 72.4% | NCI/ADR-RES ovarian 100% | BT-549 breast 64.3% | MDA-MB-435 melanoma 89.5% | MCF7 breast 24% | HCC-2998 colon 97.5% | KM12 colon 98.2%
active: SR leukemia -12.1% | T-47D breast -22.8% | SW-620 colon 3.72% | HCT-116 colon -15.3%

CC([C@H]1CCC2C3CCC4C[C@@H](N)CC[C@]4(C)C3CC[C@@]21C)N(C)C (stereo partly specified)
active: MDA-MB-435 melanoma 0%
inactive: SR leukemia 18.5% | RPMI-8226 leukemia 58.7% | OVCAR-8 ovarian 85.7% | OVCAR-5 ovarian 98.5% | OVCAR-4 ovarian 38.4% | SK-OV-3 ovarian 91.1% | IGROV1 ovarian 53.1% | OVCAR-3 ovarian 71.5% | NCI/ADR-RES ovarian 81.5% | T-47D breast 55.9% | BT-549 breast 80.1% | SW-620 colon 40.2% | MCF7 breast 48.7% | HCT-116 colon 27.9% | HCC-2998 colon 80.1% | KM12 colon 51.3%

CCCNC(=O)Oc1ccc(/C(=C(/C)Cc2ccc(OC)cc2)c2ccc(OCCN3CCCCC3)cc2)cc1
active: SR leukemia 3.39%
inactive: RPMI-8226 leukemia 77.5% | OVCAR-8 ovarian 91.1% | OVCAR-5 ovarian 94.9% | OVCAR-4 ovarian 87.3% | SK-OV-3 ovarian 90.2% | IGROV1 ovarian 98.4% | OVCAR-3 ovarian 88.6% | NCI/ADR-RES ovarian 84.4% | T-47D breast 45.4% | BT-549 breast 92.9% | MDA-MB-435 melanoma 92.5% | SW-620 colon 90.4% | MCF7 breast 31.8% | HCT-116 colon 73% | HCC-2998 colon 84.6% | KM12 colon 94%

C=CN(C)S(C)(=O)=O
inactive: SR leukemia 14.2% | RPMI-8226 leukemia 16.8% | OVCAR-8 ovarian 34.8% | OVCAR-5 ovarian 90.9% | OVCAR-4 ovarian 70.4% | SK-OV-3 ovarian 13.8% | IGROV1 ovarian 51.5% | NCI/ADR-RES ovarian 20.1% | T-47D breast 16.8% | BT-549 breast 46.8% | SW-620 colon 19.9% | HCT-116 colon 19.7% | HCC-2998 colon 53% | KM12 colon 33.6%
active: OVCAR-3 ovarian -14.1% | MDA-MB-435 melanoma -35.4% | MCF7 breast 4.56%

Cc1cc(CSc2ccc(Cl)cc2)ccc1N
inactive: SR leukemia 93.5% | RPMI-8226 leukemia 15.5% | OVCAR-8 ovarian 99.8% | OVCAR-5 ovarian 99.6% | OVCAR-4 ovarian 96.9% | SK-OV-3 ovarian 106% | IGROV1 ovarian 86% | OVCAR-3 ovarian 97.6% | NCI/ADR-RES ovarian 95% | T-47D breast 84.1% | BT-549 breast 55.6% | MDA-MB-435 melanoma 104% | SW-620 colon 126% | MCF7 breast 112% | HCT-116 colon 101% | HCC-2998 colon 97.7% | KM12 colon 70.7%

O=CN/N=C/c1ccc(Cl)c([N+](=O)[O-])c1
inactive: SR leukemia 39.9% | RPMI-8226 leukemia 15.6% | OVCAR-8 ovarian 18.1% | OVCAR-5 ovarian 31% | OVCAR-4 ovarian 49.6% | SK-OV-3 ovarian 46.9% | IGROV1 ovarian 16.9% | OVCAR-3 ovarian 18.1% | NCI/ADR-RES ovarian 107% | T-47D breast 25.3% | BT-549 breast 42.6% | MDA-MB-435 melanoma 18.9% | SW-620 colon 17.6% | HCT-116 colon 16.2% | HCC-2998 colon 27.2%
active: MCF7 breast 6.05% | KM12 colon 7.24%

CN1C(=O)C(=Cc2coc3ccc(Br)cc3c2=O)C(=O)N(C)C1=O
inactive: SR leukemia 126% | RPMI-8226 leukemia 108% | OVCAR-8 ovarian 98.5% | OVCAR-5 ovarian 114% | OVCAR-4 ovarian 118% | SK-OV-3 ovarian 96.3% | IGROV1 ovarian 101% | OVCAR-3 ovarian 105% | NCI/ADR-RES ovarian 97.9% | T-47D breast 101% | BT-549 breast 106% | MDA-MB-435 melanoma 109% | MCF7 breast 88.3% | HCT-116 colon 95.2% | HCC-2998 colon 98.5% | KM12 colon 114%

O=c1oc2ccc3ccccc3c2cc1-c1ccnc2[nH]c(=S)[nH]c(=O)c12
inactive: SR leukemia 82.7% | RPMI-8226 leukemia 89.1% | OVCAR-8 ovarian 99.8% | OVCAR-5 ovarian 112% | OVCAR-4 ovarian 117% | SK-OV-3 ovarian 93.1% | IGROV1 ovarian 104% | OVCAR-3 ovarian 107% | NCI/ADR-RES ovarian 94.8% | T-47D breast 103% | BT-549 breast 101% | SW-620 colon 105% | MCF7 breast 96.8% | HCT-116 colon 93.9% | HCC-2998 colon 101%
